Compound activity: PubChem BioAssay, National Center for Advancing Translational Sciences (NCATS)
Shown are actives, neighbours in structure and some others; about 5.3% of the full set was active somewhere.
HP1b binding inh: inhibitors of HP1-beta chromodomain binding to methylated histone tails; 390,000 tested, 0.56% active; AlphaScreen HP1-beta / biotin-H3K9me3 peptide binding; P83916; Potency, µM (top dose mostly 114 µM), inactives show top-dose activity change, negative = inhibition, usual class: inhibitors; note: potency is the fitted concentration of half-maximal effect; nearly all actives have a fitted effect of over 70% in size
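AlphaScreen: HP1-beta (50 nM) preformed 30 min with biotin-H3(1-18)K9me3 peptide (50 nM) in PBS pH 7.4, 0.01% Tween-20. Compound added for 30 min at RT, then streptavidin donor/nickel chelate acceptor beads (10 ug/mL) for 30 min.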
CtBP-E1A inh: inhibitors of CtBP/E1A interaction. AlphaScreen GST-E1A/His-CtBP binding, 1536-well; active compounds read low. activity change, % (concentration not given with the values). 340,000 tested, 0.49% active; in the data active = activity change below about -65%; inconclusive = mostly about -30% to -63%; note: % is set by controls: 0 for no effect and ±100 for the full control effect
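Homogeneous bead-based format: GST-tagged E1A captured on glutathione donor beads, His-tagged CtBP on nickel acceptor beads; compounds precede bead addition by 2 h at 37 °C.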
BAZ2B block: inhibitors of human BAZ2B bromodomain; Q9UIF8; AlphaScreen BAZ2B-H3K14Ac peptide displacement; Potency, µM (series often up to 114 µM), for the others: top-dose activity change, negative = inhibition, usual class: inhibitors; 360,000 tested, 4.4% active; note: potency is the fitted concentration of half-maximal effect; % is set by controls: 0 for no effect and ±100 for the full control effect; nearly all actives have a fitted effect of over 60% in size
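Multi-concentration screen (max 110 uM) measuring displacement of acetylated histone H3 peptide from BAZ2B by AlphaScreen, using 50 nM protein, 50 nM peptide and 10 ug/mL streptavidin donor plus Ni-chelate acceptor beads.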
Six1-Eya2 blk: inhibitors of human Six1/Eya2 interaction; AlphaScreen GST-Six1/His-Eya2 binding, biochemical; active compounds read low; Q15475+O00167; AID 651725; activity change, % (no concentration beside the values); 360,000 tested, 0.56% active; in the data active = activity change below about -65%; inconclusive = mostly about -30% to -63%; note: % is set by controls: 0 for no effect and ±100 for the full control effect
Target sequence (O00167 whole entry, looked up): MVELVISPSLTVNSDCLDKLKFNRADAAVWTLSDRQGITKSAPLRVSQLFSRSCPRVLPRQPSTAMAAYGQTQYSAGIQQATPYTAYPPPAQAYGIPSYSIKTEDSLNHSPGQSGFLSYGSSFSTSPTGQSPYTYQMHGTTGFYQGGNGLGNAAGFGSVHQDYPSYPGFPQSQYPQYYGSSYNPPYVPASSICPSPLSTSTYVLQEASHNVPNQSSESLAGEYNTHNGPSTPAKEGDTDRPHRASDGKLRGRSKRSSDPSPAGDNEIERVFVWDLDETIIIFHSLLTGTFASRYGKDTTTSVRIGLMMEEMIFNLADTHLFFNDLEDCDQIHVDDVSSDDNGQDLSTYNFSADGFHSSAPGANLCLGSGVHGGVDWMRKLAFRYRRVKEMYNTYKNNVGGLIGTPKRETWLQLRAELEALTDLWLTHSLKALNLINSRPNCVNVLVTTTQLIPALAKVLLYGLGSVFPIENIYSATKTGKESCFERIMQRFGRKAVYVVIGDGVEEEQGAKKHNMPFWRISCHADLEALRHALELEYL
Target sequence (Q15475 whole entry, looked up): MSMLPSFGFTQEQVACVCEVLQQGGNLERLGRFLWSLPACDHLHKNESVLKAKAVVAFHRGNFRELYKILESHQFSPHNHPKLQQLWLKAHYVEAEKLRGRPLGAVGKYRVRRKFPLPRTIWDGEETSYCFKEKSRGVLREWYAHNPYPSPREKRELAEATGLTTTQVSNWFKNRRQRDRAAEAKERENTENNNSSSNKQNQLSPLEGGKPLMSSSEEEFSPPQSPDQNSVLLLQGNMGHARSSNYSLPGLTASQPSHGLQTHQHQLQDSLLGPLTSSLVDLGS
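Compounds are tested against tagged Six1 and Eya2 proteins bridged by glutathione donor and nickel acceptor beads; after a one-hour incubation at 37 °C without light, AlphaScreen emission is recorded.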
TDP1 block: blocks human tyrosyl-DNA phosphodiesterase 1. Q9NUW8. recombinant TDP1, AlphaScreen DNA substrate cleavage. Potency, µM (series often up to 130 µM), without a hit: at the highest dose activity change, negative = inhibition, usual class: inhibitors. 350,000 tested, 0.28% active. AID 485290; note: potency is the fitted concentration of half-maximal effect; % is set by controls: 0 for no effect and ±100 for the full control effect; nearly all actives have a fitted effect of over 40% in size
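Enzyme-compound mixtures sat 15 min at room temperature, followed by a 5 min reaction with 15 nM final substrate and 10 min with AlphaScreen beads. Recombinant human Tdp1 was used at 1 nM final.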
JMJD2A Tudor inh: inhibitors of human JMJD2A Tudor domain | AlphaScreen JMJD2A-Tudor / H3K4me3 peptide binding | Potency, µM (titrated, usually from 114 µM), for inactives: top-dose activity change, negative = inhibition, usual class: inhibitors | 390,000 tested, 4.4% active | AID 504339; note: potency is the fitted concentration of half-maximal effect; % is set by controls: 0 for no effect and ±100 for the full control effect; nearly all actives have a fitted effect of over 50% in size
* hit, by the source's call; ? = inconclusive; · = not tested or not shown; [ ] = dose if it differs, or a comment. Unless noted, calls come from the whole dose curve; as a rule, active = well fitted inhibition curve with a large enough effect; inconclusive = small, poorly fitted or top-dose-only effect; inactive = no such curve, though single readings can be large or run the other way.

SMILES	HP1b binding inh	CtBP-E1A inh	BAZ2B block	Six1-Eya2 blk	TDP1 block	JMJD2A Tudor inh
CC/C(=N/Nc1cccc(C)c1)c1cnnc(SC)n1	17.2%	-0.3	-35.3%	-2.2	10.1%	56.2µM*
O=c1cc(CN2CCN(Cc3ccccc3)CC2)c2ccc(O)c(O)c2o1	4.1%	0.0	39.8µM*	-20.5	·	?
Cc1ccccc1Cc1n[nH]c(=S)n1N	?	11.6	-30.8%	10.3	8.9%	2.82µM*
COc1cccc(C2c3c(ncn(-c4ccccc4Br)c3=N)Oc3ccc4ccccc4c32)c1 (stereo not drawn)	·	·	·	·	3.1%	50.1µM*
COC(=O)C1=C(C(=O)OC)[C@@H]2N(C)c3ccc(OC)cc3[C@@]23C[C@@H](C(=O)OC)N(S(=O)(=O)c2ccc(Br)cc2)C3=N1	·	·	·	·	16.7%[12.3 µM]	·
O=[N+]([O-])c1cc(-c2csc(NCCc3nc4cc(C(F)(F)F)ccc4n3CCCO)n2)ccc1Cl	1.8%	-4.8	·	-11.8	·	44.7µM*
CCCCN1C(=O)c2ccccc2C1=O	·	·	·	·	0.9%	6.8%
O=C1c2cccc([N+](=O)[O-])c2C(=O)N1CCO	54.6%	9.2	-12.0%	1.4	4.9%	6.2%
O=C(NCc1n[nH]c(=S)n1-c1ccccc1)c1cccs1	7.4%	4.4	-19.4%	-2.1	-10.8%	15.8µM*
CCCN1C(=O)c2ccccc2CC1(C)C(=O)NC1CCCCC1 (stereo not drawn)	34.9%	·	4.0%	·	-2.0%	-2.2%
CC1CC(C(F)(F)F)n2nc(C(=O)O)cc2N1 (stereo not drawn)	26.4%	5.3	-7.0%	1.0	-9.1%	-14.6%
Cc1cccc(Oc2ncnc(N)c2[N+](=O)[O-])c1C	31.1%	0.9	12.0%	7.0	-1.9%	-2.1%
COc1ccc(/C=N/Nc2nc(-c3ccc(C)cc3)c(NC(C)=O)s2)cc1OC	?	8.4	?	3.8	7.1%	-33.3%
Cc1nc(N2CCCCC2)sc1C(=O)c1ccc(SCCO)c([N+](=O)[O-])c1	?	-23.4	39.8µM*	-19.1	8.1%	12.6µM*
CCOC(=O)c1noc2ncn(CC(=O)Nc3ccccc3OC)c(=O)c12	10.2%[57 µM]	·	-26.9%	·	3.0%	-17.3%
O=S(=O)(c1ccc(Cl)cc1)c1nc(-c2ccco2)oc1SCc1ccc(F)cc1	25.4%	·	-17.6%	·	0.0%	-9.9%
Cc1ccc(OCCN2C(=O)c3ccccc3C2=O)c([N+](=O)[O-])c1	29.3%	0.6	-18.3%	-3.9	0.0%	-15.8%
C/C(N)=C(/C#N)C(=O)CSc1nc2ccccc2[nH]1	?	-3.8	?	-3.4	?	79.4µM*
Cc1cc(-c2n[nH]c(=S)n2/N=C/c2cccc(O)c2)n[nH]1	?	-2.9	-20.3%	4.1	6.3%	3.16µM*
CCc1ccc(C(c2ccccc2)c2c[nH]c3ccc(C)cc23)s1 (stereo not drawn)	?	·	?	·	6.4%	56.2µM*
c1ccc(-c2cccc(-c3ccccn3)n2)nc1	30.9%	-101.4*	17.8µM*	-91.4*	8.0%	20µM*
CS(=O)(=O)Nc1ccccc1C(=O)OCc1cc(=O)n2nc(C3CCCCC3)sc2n1	-16.2%	·	-7.6%	·	3.8%	-20.5%
Cc1cc(C)c2nc(N(CCN(C)C)C(=O)c3ccc4ccccc4c3)sc2c1	-12.0%	-28.2	?	-27.0	14.8%	39.8µM*
CC(NCC1(N2CCOCC2)CCCCC1)C(=O)Nc1ccc(Cl)cc1Cl (stereo not drawn)	2.3%	0.8	50.1µM*	1.2	-4.9%	-14.8%
NC(=O)C1CCN(c2cc(Cl)nc(N)n2)CC1	-23.7%	-14.9	-19.4%	-2.8	-1.6%	10µM*
SMILES	HP1b binding inh	CtBP-E1A inh	BAZ2B block	Six1-Eya2 blk	TDP1 block	JMJD2A Tudor inh
O=[N+]([O-])c1ccc(N2CCN(Cc3ccncc3)CC2)cc1	?	·	50.1µM*	-7.7	5.4%	22.4µM*
CCc1cc2cc(C)cc(C)c2[nH]c1=S	-24.8%	0.3	?	-0.1	3.7%	8.91µM*
Cc1ccc(Sc2c(C)nn(C(=O)COc3ccccc3Br)c2C)cc1	45.7%	·	21.0%	·	·	23.2%
COc1ccc(C=C2C=C(C(C)(C)C)C(=O)C(C(C)(C)C)=C2)cc1OC	?	3.5	25.1µM*	-1.4	·	31.6µM*
COc1cc(NC(=O)N2CCC(CN3CCCCCC3)CC2)cc(OC)c1OC	16.9%	·	-3.2%	·	5.0%	-20.8%
COc1ccc(C2Nc3ccccc3C(=O)N2Cc2ccccn2)cc1COc1ccc(NC(C)=O)cc1 (stereo not drawn)	·	·	·	·	-10.7%	56.2µM*
N#CC1=C2SCN(Cc3ccco3)CN2C(=O)CC1c1ccc(Cl)cc1 (stereo not drawn)	?	0.5	·	-1.3	2.1%	?
CCC1CCCCN1S(=O)(=O)c1cc2c3c(c1)CC(=O)N3CCC2 (stereo not drawn)	29.3%	·	-7.9%	·	5.2%	-12.0%
CCOc1cc(/C=C2/C(=O)N(c3ccccc3)N=C2C)ccc1OC(=O)c1ccco1	-20.9%	1.3	44.7µM*	-2.8	9.3%	56.2µM*
CCOc1ccc(CNC(=O)c2cnc3sc(N4CCC(C)CC4)nn3c2=O)cc1OC	13.5%	·	-1.5%	·	2.6%	-1.6%
CCOc1ccccc1C(=O)Nc1ccc(-n2nncc2-c2ccccc2)cc1	23.2%	·	-5.7%	·	5.2%	-7.6%
CC(C)NC(=S)N/N=C/c1cc(Br)ccc1O	?	-89.2*	17.8µM*	-82.4*	10.5%	50.1µM*
CC1(C)C(=O)C=C[C@@]2(C)C1C=C[C@@]1(C)C2CC[C@@]2(C)C(c3ccoc3)OC(=O)C3OC312 (stereo partly drawn)	·	·	·	·	7.7%	·
Cn1c(=O)c2cc3c(nc2n(C)c1=O)CC(c1ccccc1)CC3=O (stereo not drawn)	3.3%	·	-34.3%	-3.0	-1.2%	56.2µM*
CC(C)NCCCOc1ccc(Cl)cc1Br	?	4.3	?	-1.3	-7.6%	31.6µM*
Cc1snc(S(=O)(=O)/C(C#N)=N/Nc2cccc(C(F)(F)F)c2)c1C#N	-31.2%	-16.2	?	-16.8	7.5%	50.1µM*
C/C(=N\NC(=O)CN(c1ccccc1Br)S(C)(=O)=O)c1ccc2c(c1)OCCO2	?	-0.1	-7.0%	-15.6	3.5%	?
CC1=CN2C(=N)/C(=C/c3ccc(Sc4ccc(C)cc4)o3)C(=O)N=C2S1	28.2µM*	-21.4	22.4µM*	-24.6	1.9%	-23.4%
CCNc1cc2n(c(=O)n1)CCc1cc(OC)c(OC)cc1-2	14.2%	-5.0	-2.3%	?	3.2%	-17.4%
COc1cccc(N2CCN(C(=O)c3c(C)oc4ncnc(N5CCCCC5)c34)CC2)c1	-1.7%	·	-35.3%[57.1 µM]	·	0.0%	-2.6%
